Assay outcomes from PubChem BioAssay.
Most compounds without a hit are left out; they make up all but 5.7% or so of the library.
KB-V1 MDR tox – kills drug-selected multidrug resistant KB-V1 cells; KB-V1 MDR cells viability, CellTiter-Glo, 72 h; Potency, µM (doses to about 46.1 µM), most hits filed as cytotoxic; 400,000 compounds, 3.4% hits; AID 1347076; note: potency is the fitted concentration of half-maximal effect; nearly all actives have a fitted effect of over 60% in size
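KB-V1 cells (P-gp-expressing MDR subline of KB-3-1) in phenol-red-free DMEM with 10% FBS were exposed to library compounds over a concentration series for 72 h at 37 degrees C. Viability read by CellTiter-Glo luminescence; concentration-effect curves fitted after normalization.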
KB-3-1 cytotox – kills parental KB-3-1 adenocarcinoma cells; Potency, µM (top dose mostly 46.1 µM), usual class: cytotoxic; 400,000 compounds, 1.4% hits; KB-3-1 viability, CellTiter-Glo ATP luminescence, 72 h; note: potency is the fitted concentration of half-maximal effect; nearly all actives have a fitted effect of over 60% in size
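Parental KB-3-1 viability, qHTS format: 72 h compound exposure, 37 °C; CellTiter-Glo; media-only wells and DMSO plates as controls; concentration-effect fits on corrected data.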
A549 tox – counter-screen for Nrf2 inhibitors: cytotoxicity in A549 cells. A549 ARE-Fluc cells, CellTiter-Fluor viability, 18-24 h. Potency, µM (highest dose often 46 µM), inactives show at the top dose activity change, negative = cytotoxicity, actives largely listed as inhibitors. 390,000 compounds, 0.16% hits; note: potency is the fitted concentration of half-maximal effect
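A549 ARE_Fluc cells in 5% FBS OPTI-MEM were exposed to compounds in concentration-response for 18-24 h at 37 deg C. Viability was read by CellTiter-Fluor fluorescence (Ex 405/Em 525) after 30 min, before the luciferase read.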
PI4K2A block – PI4K2A (human) kinase inhibition; Q9BTU6; purified PI4K2A, ADP-Glo luminescence, 1 h; hits give low values; activity change, negative = inhibition, % at 76.9 µM; 420,000 compounds, 0.13% hits; AID 1346378; in the data active = activity change below about -50%; inconclusive = mostly about -30% to -49%;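 note: -100% = wells without enzyme as full effect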
Target sequence (Q9BTU6 whole entry, looked up): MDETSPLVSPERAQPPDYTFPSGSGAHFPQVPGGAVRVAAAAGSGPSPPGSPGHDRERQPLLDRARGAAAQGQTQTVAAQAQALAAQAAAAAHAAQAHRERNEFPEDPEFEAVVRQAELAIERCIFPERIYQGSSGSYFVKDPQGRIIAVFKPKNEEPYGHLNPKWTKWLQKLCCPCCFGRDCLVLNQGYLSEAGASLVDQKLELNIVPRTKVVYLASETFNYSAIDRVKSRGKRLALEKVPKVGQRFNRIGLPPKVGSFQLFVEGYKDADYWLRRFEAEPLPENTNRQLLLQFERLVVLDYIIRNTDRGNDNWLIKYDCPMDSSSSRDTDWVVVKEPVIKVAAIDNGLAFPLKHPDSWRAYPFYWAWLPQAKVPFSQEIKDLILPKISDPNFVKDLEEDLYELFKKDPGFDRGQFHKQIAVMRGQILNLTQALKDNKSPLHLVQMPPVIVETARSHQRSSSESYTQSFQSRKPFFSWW
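In this quantitative HTS, ADP production by PI4K2A was quantified luminescently after 1 h at ambient temperature; 100 microM adenosine served as plate-quality control.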
Giardia killer – Giardia lamblia killing; Giardia lamblia trophozoite viability; activity change, % at 7.66 µM, hits read low; AID 540267; 340,000 compounds, 0.15% hits; in the data active = activity change below about -80%; inconclusive = between about -30% and that limit;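 note: parasites exposed to compound for two days anaerobically before the ATP read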
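Giardia trophozoites, 100 cells per well, were exposed to compounds for 48 hrs at 37 deg C under anaerobic conditions; viability was then read as ATP content by bioluminescence after 15-30 min at room temperature.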
Nrf2 inh – Nrf2 pathway inhibition | A549 ARE-Fluc reporter, luciferase luminescence, 18-24 h | AID 504444 | Potency, µM (series often up to 46 µM), for the others: top-dose activity change, negative = inhibition, most hits filed as inhibitors | 360,000 compounds, 2.1% hits; note: potency is the fitted concentration of half-maximal effect; nearly all actives have a fitted effect of over 60% in size
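Concentration-response testing used A549 ARE_Fluc cells at 5000 cells/well. Following an 18-24 h compound incubation, viability was read by fluorescence (Ex 405/Em 525) and luciferase output by luminescence.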
Starred values were filed as active, the others as inactive. Unless noted, calls come from the whole dose curve; as a rule, active = well fitted curve in the direction sought with a large enough effect; inconclusive = small, poorly fitted or top-dose-only effect, or another doubt; inactive = no such curve, though single readings can be large; an effect the other way counts as inactive or inconclusive. Unless noted, % is set by controls: 0 for no effect and ±100 for the full control effect.

CCc1nn2c(=O)cc(N3CCN(C)CC3)nc2s1 was read as A549 tox -2.1% and Nrf2 inh 7.7%.
`O=C1OC(c2ccc(O)c(S(=O)(=O)O)c2)(c2ccc(O)c(S(=O)(=O)O)c2)c2c(Br)c(Br)c(Br)c(Br)c21` gave PI4K2A block -3.9.
For CN(C)C(=O)O/N=C(\N)COc1ccc(C(C)(C)C)cc1 the results were KB-V1 MDR tox inconclusive, KB-3-1 cytotox inactive, A549 tox 20.6µM*, PI4K2A block 2.8, Giardia killer -0.8 and Nrf2 inh inconclusive.
N=C(N)c1ccc(CS(=O)(=O)F)cc1 was read as PI4K2A block -2.4.
`C=C1C(=O)[C@@]23C[C@H]4[C@@H]5[C@@]6(C)CCC[C@@]57[C@@H]2[C@@H](O)[C@@H]1C[C@H]3[C@H]7N4C6` gave KB-V1 MDR tox inactive, KB-3-1 cytotox inconclusive, A549 tox 13µM*, PI4K2A block -2.5, Giardia killer -3.0 and Nrf2 inh 23.1µM*.
Screening COc1cc([N+](=O)[O-])cc([N+](=O)[O-])c1N returned KB-V1 MDR tox inactive and KB-3-1 cytotox inactive.
`CN(C)CC(C(=O)Cc1ccccc1)c1ccccc1` (stereo not given) gave KB-V1 MDR tox inconclusive, KB-3-1 cytotox 8.2µM*, A549 tox 6.6%, PI4K2A block 19.5, Giardia killer 3.3 and Nrf2 inh 18.5%.
Screening O=c1c2ccccc2nc(/C=C/c2ccccc2F)n1-c1cccc(O)c1 returned A549 tox 4.9%, PI4K2A block -3.0 and Nrf2 inh 10.6%.
Screening COc1cc2c(c(OC)c1OC)-c1ccc(O)c(=O)cc1C(NC(C)=O)CC2 (stereo not given) returned KB-V1 MDR tox inconclusive, KB-3-1 cytotox 0.0082µM*, A549 tox inconclusive, PI4K2A block 2.4, Giardia killer 5.8 and Nrf2 inh inconclusive.
Cc1ccc(S(=O)(=O)N(CC(=O)NCCSc2ccc(Cl)cc2)c2ccccc2C)cc1 was read as KB-V1 MDR tox inconclusive, KB-3-1 cytotox inconclusive, A549 tox -7.2%, PI4K2A block 13.5 and Nrf2 inh inconclusive.
COc1ccc2c(c1)C(NC(C)=O)CCc1cc(OC)c(OC)c(OC)c1-2 (stereo not given) was read as KB-V1 MDR tox 0.366µM*, KB-3-1 cytotox 0.146µM*, A549 tox inconclusive, PI4K2A block 0.8, Giardia killer 19.4 and Nrf2 inh inconclusive.
O=C1CN2CCOC2(c2ccccc2Cl)c2cc(Cl)ccc2N1 (stereo not given) was read as PI4K2A block -1.7.
For Cc1ccc(-c2nc(CN3C(=O)CN=C(c4ccccc4Cl)c4cc(Cl)ccc43)c(C)o2)cc1 the results were KB-V1 MDR tox inconclusive, KB-3-1 cytotox inconclusive, A549 tox -7.2%, PI4K2A block -1.1 and Nrf2 inh inconclusive.
Screening COC1CC(=C(c2cccs2)c2cccs2)C[N+](C)(C)C1 (stereo not given) returned PI4K2A block -0.2.
`COC(=O)c1ccc(CSc2nc3c(cnn3-c3ccc(C)cc3)c(=O)[nH]2)o1` gave KB-V1 MDR tox inconclusive, KB-3-1 cytotox inactive, A549 tox -1.3%, PI4K2A block -2.5, Giardia killer 14.6 and Nrf2 inh 23.1µM*.
Cc1ccc(Cn2cccc(C(=O)Nc3ccc4c(c3)OCCO4)c2=O)cc1 was read as KB-V1 MDR tox inconclusive, KB-3-1 cytotox inactive, A549 tox -19.9% and PI4K2A block 1.8.
For CC1CN(c2ccc([N+](=O)[O-])c3cccnc23)CC(C)N1 (stereo not given) the results were KB-V1 MDR tox inactive, KB-3-1 cytotox inactive, A549 tox -19.0%, PI4K2A block 3.2, Giardia killer -86.5* and Nrf2 inh 8.0%.
For CC(=O)Nc1ccccc1C(=O)OCc1cccc(F)c1 the results were KB-V1 MDR tox inactive, KB-3-1 cytotox inactive, A549 tox 0.9%, PI4K2A block 1.6, Giardia killer 12.4 and Nrf2 inh inconclusive.
For COC(=O)c1ccc(COc2cc(C)cc3oc(=O)c4c(c23)CCCC4)o1 the results were KB-V1 MDR tox inconclusive, KB-3-1 cytotox inactive, A549 tox 7.3%, PI4K2A block 1.4, Giardia killer -10.8 and Nrf2 inh inconclusive.
`FC(F)(F)c1ccc2c(c1)ncn2C1CCN(Cc2nnnn2C2CCCCC2)CC1` gave KB-V1 MDR tox 7.31µM*, KB-3-1 cytotox inconclusive, A549 tox -6.5%, PI4K2A block 1.8, Giardia killer 6.3 and Nrf2 inh inconclusive.
`C=C1C(=O)O[C@H]2[C@H]1[C@H](OC(=O)CC(=O)O[C@@H]1C[C@@H](C)[C@@H]3C=CC(=O)[C@@]3(C)[C@H]3OC(=O)C(=C)[C@H]13)C[C@@H](C)[C@H]1C=CC(=O)[C@]12C` gave KB-V1 MDR tox inactive, KB-3-1 cytotox inactive, A549 tox -5.7%, PI4K2A block inconclusive, Giardia killer 8.0 and Nrf2 inh 9.3%.
Screening COc1cccc(CSc2nc(-c3ccccc3OC)nc3c2Cc2c(CO)cnc(C)c2O3)c1 returned KB-V1 MDR tox inactive, KB-3-1 cytotox inactive, A549 tox -11.6%, PI4K2A block 0.9 and Nrf2 inh inconclusive.
COc1cc2c(c(OC)c1OC)-c1ccc(OC)c(=O)cc1C(NC(C)=O)CC2 (stereo not given) was read as KB-V1 MDR tox inactive, KB-3-1 cytotox 0.0073µM*, A549 tox inconclusive, PI4K2A block -6.2, Giardia killer -10.7 and Nrf2 inh inconclusive.
O=C1NC(=O)N(Cc2ccccc2)C(=O)/C1=C\C=C\c1ccco1 was read as KB-V1 MDR tox inconclusive, KB-3-1 cytotox inactive, A549 tox inconclusive, PI4K2A block -23.0, Giardia killer 7.0 and Nrf2 inh 25.9µM*.
COCCCNC(=O)c1c(N)n(Cc2ccco2)c2nc3ccccc3nc12 was read as KB-V1 MDR tox inactive, KB-3-1 cytotox inactive, A549 tox 17.5%, PI4K2A block -5.2, Giardia killer -2.8 and Nrf2 inh -5.2%.
`C=C1C(=O)OC2CC(C)C3C=CC(=O)C3(C)C(O)C12` (stereo not given) gave KB-V1 MDR tox 3.66µM*, KB-3-1 cytotox 3.26µM*, A549 tox 10.3µM*, PI4K2A block inconclusive, Giardia killer 15.5 and Nrf2 inh 5.8µM*.
Screening COCCNC(=O)c1c(NC(=O)c2ccc(Br)o2)n(Cc2ccccc2)c2nc3ccccc3nc12 returned KB-V1 MDR tox 11.6µM*, KB-3-1 cytotox inactive, A549 tox 0.3%, PI4K2A block 2.6, Giardia killer -17.3 and Nrf2 inh -8.6%.
Screening O=C1NC(=O)N(CCc2ccc(F)cc2)C(=O)/C1=C\C=C\c1ccccc1 returned KB-V1 MDR tox 14.6µM*, KB-3-1 cytotox 16.4µM*, A549 tox 0.9%, PI4K2A block -6.2, Giardia killer 13.2 and Nrf2 inh -4.6%.
